From PubChem BioAssay (NCATS)
“And” between values parts separate entries of the source, which are not always exact repeats. Equal entries are not always repeated. Records with an inconclusive call do not appear. The source made the active and inactive calls. Unless noted, no rule for the calls is given here.

Experiments:
[1] = qHTS profiling of the MIPE4 collection as inhibitors of Plasmodium falciparum (3D7) proliferation (AID 743344);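 also: scaled between DMSO vehicle wells and 0.29 µM artemisinin as full inhibition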; settings: P. falciparum 3D7 in erythrocytes, SYBR Green DNA fluorescence, 72 h; at 28.5 µM unless noted
Outline: (§1)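 Parasite DNA was quantified by SYBR Green I fluorescence (ex 485, em 535 nm) after overnight lysis in saponin/Triton buffer at room temperature. Cultures at 0.3% parasitemia and 2.5% hematocrit were first exposed to compound for 72 h at 37 C; signals were normalised to artemisinin (0.29 uM) and vehicle wells.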

[2] = qHTS profiling of the MIPE4 collection as inhibitors of Plasmodium falciparum (DD2) proliferation (AID 743345); settings: P. falciparum Dd2 in erythrocytes, SYBR Green DNA, 72 h; at 28.5 µM unless noted
Outline: as §1

[3] = qHTS profiling of the MIPE4 collection as inhibitors of Plasmodium falciparum (DD2) proliferation (Rep 2) (AID 743346); settings: P. falciparum Dd2 in erythrocytes, SYBR Green DNA, 72 h; at 28.5 µM unless noted
Outline: as §1

[4] = qHTS profiling of the MIPE4 collection as inhibitors of Plasmodium falciparum (HB3) proliferation (AID 743347);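 also: plate controls were DMSO vehicle wells for no effect and artemisinin wells for full effect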; settings: P. falciparum HB3 in erythrocytes, SYBR Green DNA, 72 h; at 28.5 µM unless noted
Outline: as §1

[5] = High-throughput drug toxicity screening in the BPDCN cell line Gen2.2 (AID 1224824); settings: Gen2.2 BPDCN cells; at 45.8 µM (top of the series) unless noted;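 also: cells exposed to compounds for 48 h before reading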
Outline: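 CellTiter-Glo luminescence after 48 h compound exposure of Gen2.2 cells; percent activity set with DMSO as 100% and bortezomib (9.2 uM final) as 0%. Cells seeded at 500 per well, RPMI + 10% FBS, 37 °C.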

[6] = High-throughput drug toxicity screening in the BPDCN cell line Cal-1 (AID 1224825); settings: Cal-1 BPDCN cell viability, qHTS; at 45.8 µM (top of the series) unless noted
Outline: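 CellTiter-Glo luminescence after 48 h compound exposure; percent activity scaled with DMSO as 100% and bortezomib (9.2 uM final) as 0%. Cal-1 cells seeded at 500/well in RPMI, 10% FBS, no phenol red.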

[7] = qHTS assay for measurement of the activity of small molecule inhibitors on Zika virus induced Caspase-3 activity in human astrocytoma cells (AID 1224859; active = well fitted inhibition curve with a large enough effect;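 also: plate controls were ZIKV-infected untreated cells for no effect and uninfected cells for full effect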)
Outline: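 Caspase activation in ZIKV-infected SNB-19 cells (2 FFU/cell, 6 h) measured by Caspase-Glo 3/7 luminescence after 30 min RT; compound pre-incubated 1 h; normalised to uninfected and infected controls.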

[8] = qHTS Screen of the MIPE 4.0 Collection Against Ewings Sarcoma (EW8) (AID 1259255; active = well fitted inhibition curve with a large enough effect; also: nearly all actives have a fitted effect of over 35% in size; also: potency is read from the fitted curve at half-maximal effect;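 as to viability: 100% = DMSO-treated cells and 0% = medium-only wells without cells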)
Outline: (§2)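 Viability screen: 48 h incubation at 37C, 95% humidity, 5% CO2 with serially titrated compound, followed by CellTiter-Glo readout.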

[9] = qHTS Screen of the MIPE 4.0 Collection Against Ewings Sarcoma (TC32) (AID 1259256; active = well fitted inhibition curve with a large enough effect; also: nearly all actives have a fitted effect of over 45% in size; also: potency is read from the fitted curve at half-maximal effect)
Outline: as §2

[10] = qHTS Screen of the MIPE 4.0 Collection Against Ewings Sarcoma (RDES) (AID 1259252; active = well fitted inhibition curve with a large enough effect; also: nearly all actives have a fitted effect of over 35% in size; also: potency is read from the fitted curve at half-maximal effect)
Outline: as §2

[11] = qHTS Screen of the MIPE 4.0 Collection Against Ewings Sarcoma (TC71) (AID 1259253; active = well fitted inhibition curve with a large enough effect; also: nearly all actives have a fitted effect of over 40% in size; also: potency is read from the fitted curve at half-maximal effect)
Outline: as §2

Row | SMILES | parasite growth, % of DMSO control [1] | parasite growth remaining, % of DMSO control (lower = more inhibition) [2] | parasite growth, % of control (lower = inhibition) [3] | growth, % of control [4] | cell viability, % of control (lower = more cytotoxic) [5] [%] | viability (% of control) [6] [%] | Potency [7] | Potency [8] | Potency [9] | Potency [10] | Potency [11]
1 | C[C@H](NC(=O)c1sccc1OCc1ccc(Cl)cc1)c1ccccc1 | 13.9% | 14.8% | 10.7% | 3.82% | 181 | 45.5 | inactive |  |  |  | 
2 | COC(=O)C1=CO[C@@H](O)[C@@H]2C(CO)=CC[C@@H]12 | 83% | 85.9% | 98.4% | 91% | 17.3 | 16.7 | inactive | inactive |  |  | 
3 | CC(C)(C)Cn1c(N)nc2ccc(-c3[nH]c(C(C)(C)C)nc3-c3ccc(F)cc3)nc21 | 11% | 9.48% | 16% | 4.94% | 207 | 59.3 | inactive |  | 13.2 µM (active) |  | 
4 | O=c1cc(-c2ccccc2)oc2cc(O)c(O)c(O)c12 |  |  |  | 6.52% | 151 | 91.7 | inactive |  |  | 20.9 µM (active) | 23.5 µM (active)
5 | CC[C@]1(O)C[C@@H]2CN(CCc3c([nH]c4ccccc34)[C@@](C(=O)OC)(c3cc4c(cc3OC)N(C=O)[C@@H]3C45CCN4CC=C[C@](CC)([C@H]45)[C@@H](OC(C)=O)[C@]3(O)C(=O)OC)C2)C1 (stereo not given in full) | 5.87% | 10.2% | 16.2% | 3.8% | 15 | 51.8 | inactive |  | inactive | 16.6 µM (active) | 
6 | c1ccc2c(Cc3c[nH]c4ccccc34)c[nH]c2c1 | 22.8% | 60.6% | 22.5% |  | 29.3 | 13.2 |  | 14.8 µM (active) | 4.18 µM (active) | 2.64 µM (active) | 4.18 µM (active)
7 | COc1ccc(C2Sc3ccccc3N(CCN(C)C)C(=O)C2OC(C)=O)cc1 (stereo not given) | 68.8% and 96.6% | 81% and 97.9% | 33.4% and 89.9% | 60.2% and 101% | 150 | 90 | inactive | inactive | inactive | 18.7 µM (active) | inactive
8 | N#CC(=C(N)Sc1ccccc1N)C(C#N)=C(N)Sc1ccccc1N |  | 12.1% | 10.6% | 5.29% | 16.6 | 12.1 | inactive |  |  |  | 
9 | CC[C@@]1(O)C[C@H](O[C@H]2C[C@H](N(C)C)[C@H](O[C@H]3C[C@H](O)[C@H](O[C@H]4CCC(=O)[C@H](C)O4)[C@H](C)O3)[C@H](C)O2)c2c(cc3c(c2O)C(=O)c2c(O)cccc2C3=O)[C@@H]1C(=O)OC | 3.31% | 4.79% | 5.22% | 2.06% | 5.55 | 3.95 | inactive | 0.296 µM (active) | inactive | 0.59 µM (active) | 0.187 µM (active)
10 | O=C(O)C=Cc1ccc(O)c(O)c1 | 53.1% | 82.5% | 22.8% | 64.3% | 21.3 | 8.99 | inactive | 23.5 µM (active) | 20.9 µM (active) | 8.33 µM (active) | 18.7 µM (active)
11 | C=C1C(=O)[C@@]23C(CC[C@@H]1[C@H]2O)[C@@]12CO[C@]3(O)[C@@H](O)[C@@H]1C(C)(C)CC[C@@H]2O (stereo not given in full) | 33.5% | 75.5% | 18.4% | 5.26% | 2.66 | 2.13 | inactive | 4.18 µM (active) | 5.26 µM (active) | 7.43 µM (active) | 
12 | O=c1cc(-c2ccc(O)cc2)oc2cc(O)cc(O)c12 | 7.22% | 42.9% | 6.57% | 3.14% | 8.72 | 4.48 | inactive | 23.5 µM (active) |  | 18.7 µM (active) | 
13 | CCCCCNC(=O)N1CCC(CN(Cc2ccc(Cl)cc2)Cc2ccc([N+](=O)[O-])s2)C1 (stereo not given) | 60.8% | 25.2% |  | 55.8% | 15.7 | 44.4 | inactive |  |  | 20.9 µM (active) | 
14 | CC1(C)CCC2=C(O1)c1ccccc1C(=O)C2=O | 22.8% | 71% |  | 20.3% | 4.24 | 4.06 | inactive | 23.5 µM (active) |  | 26.4 µM (active) | 26.4 µM (active)
15 | Cc1ccccc1C(C(=O)NC1CCCCC1)N(C(=O)Cn1ccnc1C)c1cccc(F)c1 (stereo not given) | 103% | 36.3% | 25.9% | 271% | 125 | 107 | inactive | inactive | 8.33 µM (active) | inactive | 
16 | C[N+](C)(C)CC(=O)O | 86.7% |  | 93.5% | 85.2% | 178 | 114 | inactive | inactive | inactive | inactive | 
17 | O=c1c(O)c(-c2ccc(O)cc2)oc2cc(O)cc(O)c12 | 24.5% | 97.3% | 27.5% | 19.7% | 140 | 13.1 |  | 11.8 µM (active) |  | 16.6 µM (active) | 18.7 µM (active)
18 | CC=CC[C@@H](C)C(=O)[C@H]1C(=O)N[C@@H](C(C)C)C(=O)N(C)CC(=O)N(C)[C@@H](CC(C)C)C(=O)N[C@@H](C(C)C)C(=O)N(C)[C@@H](CC(C)C)C(=O)N[C@@H](C)C(=O)N[C@H](C)C(=O)N(C)[C@@H](CC(C)C)C(=O)N(C)[C@@H](CC(C)C)C(=O)N(C)[C@@H](C(C)C)C(=O)N1C | 90.9% |  | 107% | 103% | 62.3 | 37 | inactive | inactive | 18.7 µM (active) | 18.7 µM (active) | 16.6 µM (active)
19 | NS(=O)(=O)c1cccc2c1C(=O)c1cccc(O)c1C2=O | 4.48% | 6.12% | 4.4% | 2.61% | 5.1 | 3.92 | inactive | 11.8 µM (active) | 1.87 µM (active) | 18.7 µM (active) | 18.7 µM (active)
